# Compound activity: PubChem, NMMLSC
# GSH fluor = GSH bead compound fluorescence profile | GSH beads flow cytometry, compound fluorescence 488/530 nm; active compounds read high | fluorescence (KMESF) at 10 µM | 190,000 compounds, 0.25% hits | AID 1776; in the data active means fluorescence above about 89;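 further: glutathione beads carrying GST-tagged Bcl family fusion proteins plus one bare bead set; values are compound well signal with DMSO vehicle wells as background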
# RGS16-Gao HTS = regulators of human RGS16-Galphao interaction | binding response (% of control), % at 10 µM | bead-based flow cytometry RGS16-Galphao binding, fluorescence; actives lie on both sides | 220,000 compounds, 0.38% hits | AID 1441 | O15492+P09471;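 further: Galphao activated by GDP with aluminum fluoride before binding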
# RGS4-Gao reg = modulates binding of RGS4 to human Galphao; P09471; Multiplexed bead flow cytometry; actives lie on both sides; binding response (% of control), % at 10 µM; 220,000 compounds, 0.33% hits; in the data active means binding response below about 49% or above about 150%; inactive means in between;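 further: fluorescent Galphao activated with aluminum fluoride binding bead-coupled RGS4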
# Target sequence (P09471 whole entry, looked up): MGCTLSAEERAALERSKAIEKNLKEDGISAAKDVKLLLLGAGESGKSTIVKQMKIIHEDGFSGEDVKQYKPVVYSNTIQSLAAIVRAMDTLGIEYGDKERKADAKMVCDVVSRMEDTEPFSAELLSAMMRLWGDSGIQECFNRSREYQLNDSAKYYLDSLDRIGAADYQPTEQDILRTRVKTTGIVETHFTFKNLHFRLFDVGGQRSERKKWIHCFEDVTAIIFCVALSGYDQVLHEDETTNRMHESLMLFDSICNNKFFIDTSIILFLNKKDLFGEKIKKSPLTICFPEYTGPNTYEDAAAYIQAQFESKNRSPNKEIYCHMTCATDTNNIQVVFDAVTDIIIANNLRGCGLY
# Avidin fluor = compound fluoresces at 488/530 nm on avidin beads; compound fluorescence 488/530 nm, flow cytometry; active compounds read high; fluorescence (KMESF) at 10 µM; 220,000 compounds, 0.38% hits; AID 1775; in the data active means fluorescence above about 47
# RGS8-Gao reg = modulates binding of RGS8 to human Galphao | P09471 | multiplexed bead flow cytometry; actives lie on both sides | response (percent of control binding), % at 10 µM | 220,000 compounds, 0.34% hits; in the data active means response below about 60% or above about 140%; inactive means in between;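 further: Galphao activated as the GDP aluminium fluoride complex binding bead-coupled RGS8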
# RGS7-Gao reg = human RGS7-Galphao interaction regulation; binding response (% of control), % at 10 µM; AID 1439; Multiplexed bead flow cytometry, RGS7-Galphao binding; actives lie on both sides; P09471; 220,000 compounds, 0.35% hits; in the data active means binding response below about 49% or above about 150%; inconclusive means no clear call, values can overlap the other calls; inactive means in between;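 further: fluorescent Galphao held in activated GDP-AlF4 state binding bead-coupled RGS7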
# RGS-Gao = modulates binding between human RGS4 and Galphao. shares compounds with RGS16-Gao HTS. multiplexed bead flow cytometry, RGS–Galpha-o binding. RGS4–Galpha-o binding response, % at 10 µM. 1,600 compounds, 99% hits;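 further: fluorescently labeled Galpha-o bound to GDP with aluminium fluoride binding biotinylated RGS beads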
# Target sequence (P09471 whole entry, looked up): as above
# Target sequence (P49798 whole entry, looked up): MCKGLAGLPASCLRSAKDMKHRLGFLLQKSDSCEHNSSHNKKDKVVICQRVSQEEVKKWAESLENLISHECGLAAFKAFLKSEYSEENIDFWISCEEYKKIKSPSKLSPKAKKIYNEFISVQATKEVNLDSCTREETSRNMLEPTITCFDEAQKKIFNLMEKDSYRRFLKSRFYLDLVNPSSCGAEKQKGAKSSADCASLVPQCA
# Biotin-avidin = counter-screen: compounds disrupting biotin binding to avidin beads; 1,700 tested, under 10 active; AID 1783; streptavidin beads, fluorescein-biotin binding, flow cytometry; shares compounds with RGS16-Gao HTS; inhibition, % at 10 µM;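 active means inhibition above 50%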;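 further: median green fluorescence of gated singlet beads compared with DMSO control wells; 0% = DMSO wells and 100% = complete loss of bead fluorescence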
# RGS8-Gao single = RGS8-Galphao interaction regulation, single point confirmation; shares compounds with RGS16-Gao HTS; bead-based flow cytometry RGS8-Galphao binding, fluorescence; actives lie on both sides; binding response (% of control), % at 10 µM; 1,700 compounds, 3% hits; AID 1836; in the data active means binding response below about 72% or above about 130%; inactive means in between;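 further: Galphao activated as GDP AlF4 complex before binding bead RGS8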
# RGS7-Gao confirm = RGS7-Galphao interaction regulation, single point confirmation; shares compounds with RGS16-Gao HTS; bead-based flow cytometry RGS7-Galphao binding; actives lie on both sides; response (percent of control binding), % at 10 µM; 1,700 compounds, 7.8% hits; in the data active means response below about 75% or above about 130%; inactive means in between;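 further: fluorescent Galphao activated with GDP and aluminum fluoride binding bead-coupled RGS7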
# RGS16-Gao conf = RGS16-Galphao interaction regulation, single point confirmation | shares compounds with RGS16-Gao HTS | bead-based flow cytometry, RGS16-Galphao binding; actives lie on both sides | response (% of control binding), % at 10 µM | 1,700 compounds, 4% hits | AID 1838; in the data active means response below about 74% or above about 130%; inactive means in between;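 further: Galphao activated as the GDP aluminium fluoride complex binding bead-coupled RGS16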
# RGS4-Gao single = confirmation of regulators of human RGS4-Galphao interaction | shares compounds with RGS16-Gao HTS | RGS4-Galphao binding, multiplexed bead flow cytometry; actives lie on both sides | binding response (% of control), % at 10 µM | 1,700 compounds, 4% hits | AID 1840; in the data active means binding response below about 74% or above about 130%; inactive means in between
# RGS19-Gao conf = confirmation of regulators of human RGS19-Galphao interaction. AID 1841. response (percent of control binding), % at 10 µM. 1,700 compounds, 5% hits. shares compounds with RGS16-Gao HTS. bead-based flow cytometry RGS19-Galphao binding; actives lie on both sides; in the data active means response below about 50% or above about 160%; inactive means in between;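 further: 100% = no compound control and 0% = blank background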
# An asterisk follows results filed as active; u = inconclusive; x = no result given; [ ] = remark or other dose. Only some compounds are listed: those with a hit (about 1.2% of all), similar ones and a draw of the others. Unless noted, how the calls were made is not given here.
SMILES,GSH fluor,RGS16-Gao HTS,RGS4-Gao reg,Avidin fluor,RGS8-Gao reg,RGS7-Gao reg,Biotin-avidin,RGS8-Gao single,RGS7-Gao confirm,RGS16-Gao conf,RGS4-Gao single,RGS19-Gao conf,others
CCN1C(=O)/C(=C2/Sc3ccccc3N2CC)S/C1=N\c1ncn[nH]1,19,103.8,102.6,9,103.9,97.0,x,x,x,x,x,x,
O=C1C(Cl)=C(N2CCCCC2)C(=O)C(Cl)=C1c1cnc(N2CCCCC2)s1,3,31.6,69.1,1,49.8*,42.8*,0.7,36.8*,15.7*,26.8*,59.4*,-8.5*,RGS-Gao=69.1*
Cc1cc(C)cc(OCC(=O)OCC(=O)Nc2ccc(Cl)cn2)c1,16,103.4,104.9,8,106.6,105.0,x,x,x,x,x,x,
CC1CCN(C(=O)c2ccc(N3C(=O)C4CCC(C)CC4C3=O)cc2)CC1 (configuration not stated),x,45.4,32.0*,1,66.9,u,-0.2,101.1,106.3,102.1,102.3,96.5,
Cc1ccc(/C=N/n2c(-c3ccncc3)n[nH]c2=S)cc1,11,-29.4,63.2,3,50.5*,57.9,1.5,108.0,122.6,109.4,112.2,98.3,RGS-Gao=63.2*
CSCCC(NC(N)=O)C(=O)NCc1cccc(Cl)c1 (configuration not stated),6,125.5,108.7,7,109.3,105.0,x,x,x,x,x,x,
CCC(C)(C)NC(=O)CN(C(=O)c1snc(C(N)=O)c1N)c1ccc2c(c1)OCCO2,24,96.8,97.3,29,99.4,100.6,x,x,x,x,x,x,
Cc1ccc(NC(=O)/C(=C\c2ccc3c(c2)OCO3)NC(=O)c2ccco2)cc1,19,101.8,98.7,9,98.8,98.6,x,x,x,x,x,x,
Cc1nn(C(=O)c2cccs2)c(C)c1CN1C(=O)c2ccccc2C1=O,40,100.7,103.9,7,101.9,95.5,x,x,x,x,x,x,
CCN(CC)S(=O)(=O)c1ccc(C)c(NC(=S)NC2CCCCC2)c1,x,97.3,99.5,8,99.0,u,x,x,x,x,x,x,
CCO[C@H]1OC(C(=O)N2CCN(Cc3ccc4c(c3)OCO4)CC2)=C[C@@H](C2CC2)[C@@H]1CCCO,20,55.9,51.4,3,67.3,42.0*,-0.6,93.2,87.4,90.3,90.5,90.1,RGS-Gao=51.4*
O=c1c2ccccc2sn1-c1ccccc1,15,-5.3*,78.5,6,17.8*,91.2,-2.3,24.6*,85.4,0.1*,78.2,-0.4*,RGS-Gao=78.5*
CSc1nc(N)nc(N(C)C)n1,x,105.7,106.2,4,102.4,u,x,x,x,x,x,x,
Cc1ccc(NC(=O)COC(=O)C2CC(=O)N(Cc3ccccc3)C2)cc1F (configuration not stated),13,103.3,98.6,11,96.6,100.0,x,x,x,x,x,x,
Cn1nc(C(=O)OCC(=O)Nc2ccc(S(N)(=O)=O)cc2)c2ccccc2c1=O,x,94.8,95.7,6,92.8,u,x,x,x,x,x,x,
CCOC(=O)C(NC(C)=O)(Nc1cccc(F)c1)C(F)(F)F (configuration not stated),38,103.2,103.6,10,106.3,103.5,x,x,x,x,x,x,
CCc1cc(C=NC2CCCCC2)c(O)s1,11,-38.9*,-60.0*,-5,-0.4*,-28.1*,-1.9,100.4,96.2,99.2,99.5,111.7,
CCOc1ccc(NC(=O)CC2C(=O)N(c3ccccc3)C(=O)N2Cc2ccccn2)cc1 (configuration not stated),38,378.2,135.3,6,144.1*[activator],125.2,4.2,99.9,101.1,98.0,99.6,70.9,RGS-Gao=135.3*
COc1ccc2nc(NC(=O)c3sc4nc(C)cc(C)c4c3N)sc2c1,x,106.7,101.6,8,105.9,u,x,x,x,x,x,x,
Nc1nc(SCC(=O)Nc2ccccc2)[nH]c(=O)c1-c1ccccc1,36,x,x,x,x,x,0.4,97.8,95.7,100.7,98.6,106.0,
Cc1c(Br)c(C(F)(F)F)nn1CC(=O)NCc1ccccc1,19,202.9*[activator],108.8,13,127.0,110.3,-1.4,102.2,100.9,101.8,101.7,90.0,RGS-Gao=108.8*
COc1ccc2[nH]c(C(=O)Nc3ccc4c(c3)OCO4)cc2c1,x,100.4,101.7,5,101.3,u,x,x,x,x,x,x,
COc1ccc(/C=N/NC(=O)CC(=O)NC2CCCCC2)cc1,12,100.9,103.2,2,103.5,104.2,x,x,x,x,x,x,
Cc1onc(-c2ccccc2Cl)c1C(=O)Nc1ccc(Cl)cn1,x,110.4,98.1,4,101.8,u,x,x,x,x,x,x,
O=C(O)C[C@@H]1C(=O)O[C@@H]2C(COC(=O)c3cc(O)c(O)c(O)c3)O[C@@H](OC(=O)c3cc(O)c(O)c(O)c3)[C@@H](OC(=O)c3cc(O)c(O)c4c3[C@H]1[C@H](O)C(=O)O4)[C@H]2OC(=O)c1cc(O)c(O)c(O)c1 (some centres not stated),x,42.6,2.5*,6,38.1*,u,-0.4,39.0*,-11.7*,38.6*,-0.5*,41.7*,
CCOC(=O)c1sc(NC(=O)COC(=O)C(CCSC)NC(C)=O)nc1C (configuration not stated),13,9.0*,86.1,6,78.0,84.5,1.7,102.3,104.2,102.5,104.8,116.6,RGS-Gao=86.1*
COCCCNC(=O)c1ccc2c3c(onc13)-c1ccccc1C2=O,x,30.7,43.4*,3,60.1,u,0.3,69.3*,64.0*,68.1*,93.8,41.8*,
Nc1ccc2oc(-c3ccccc3Cl)cc(=O)c2c1O,18,110.2,184.2*[activator],89*,106.5,166.6*[activator],0.5,101.8,110.6,103.7,107.3,94.5,
CCCCCCn1c(-c2cccs2)n[nH]c1=S,11,91.2,99.9,10,92.9,u,x,x,x,x,x,x,
CC(OC(=O)c1ccc2c(=O)n3c(nc2c1)CCCCC3)C(N)=O (configuration not stated),18,105.3,98.5,12,102.8,98.9,x,x,x,x,x,x,
